RVFV N-RNA inh: RVFV nucleocapsid-RNA interaction inhibition | actives 0.1% (n = 20,000) | RVFV N-RNA binding, fluorescence polarization; stronger effect = lower value | P21700 | AID 651828 | % bound, % (no concentration beside the values); in the data active = % bound below about 75%
Target sequence (P21700 whole entry, looked up): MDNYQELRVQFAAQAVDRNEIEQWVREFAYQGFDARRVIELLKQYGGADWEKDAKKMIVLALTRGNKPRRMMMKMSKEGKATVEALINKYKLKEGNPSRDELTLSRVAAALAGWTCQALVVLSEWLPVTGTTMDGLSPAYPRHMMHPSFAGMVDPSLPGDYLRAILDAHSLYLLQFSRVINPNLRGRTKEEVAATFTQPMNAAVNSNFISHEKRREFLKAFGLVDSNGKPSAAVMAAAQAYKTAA
* hit, by the source's call; ! = a repeat was not active. Many of the other results were omitted from the sample, so hits are more common in it than they were.

SMILES | RVFV N-RNA inh
NC(CO)C(=O)N/N=C/c1ccc(O)c(O)c1O (stereo unspecified) | 50.6*
CCOC(=O)CN=C1NC(=O)C(c2ccccc2)(c2ccccc2)N1 | 95.7
O=C(O)c1ccc2c3c(cccc13)C(=O)N(c1ccccc1O)C2=O | 96.7
CC1CCN(CC(=O)NCc2ccccc2)CC1 | 94.7
N#CC(C#N)=Cc1ccc(-c2cccs2)s1 | 86.2
CCOC(=O)/C(C#N)=C/c1ccc(-c2cccs2)s1 | 18.8*
Cc1cccc(NC(=O)c2cccc(C)c2)c1 | 87.1
CN=c1nc(-c2ccccc2)n(-c2ccccc2)s1 | 49.7*
CC1=C(C(N)=O)C(c2ccccc2)NC(=S)N1 (stereo unspecified) | 99.6
CC1CCc2cc(F)ccc2N1C(=O)c1ccc2nccnc2c1 (stereo unspecified) | 103.2
CC1CCN(Cc2c(O)ccc3c2O/C(=C\c2ccccc2)C3=O)CC1 | 56.5*
O=C1N/C(=N\O)S/C1=C/c1cccnc1 | 96.5
Cc1sc2nc[nH]c(=S)c2c1C | 94.9
NC(=O)CSc1ccc2nnc(-c3ccc(Cl)cc3)n2n1 | 97.6
CCNC(=O)c1ccc(OC)c(OC)c1 | 102.0
Cc1ccc(SC(C)C(=O)Nn2cnnc2)cc1 (stereo unspecified) | 100.0
COc1ccc(C(=O)NCc2nnc(SCC(=O)NO)n2-c2cccc(F)c2)cc1 | 96.0
C/C=N/N=C1/NC(=O)C(CC(=O)Nc2cccc(C)c2C)S1 (stereo unspecified) | 101.4
Clc1ccc2c(c1)NNc1nncn1-2 | 93.1
CC(C)(C)NC(=O)COc1ccc(CO)cc1 | 93.6
CN(C)Cc1c(O)ccc2c1O/C(=C\c1ccccc1)C2=O | 48.4*
CC(=O)NC(Nc1cc(C)ccc1C)C(=O)c1ccccc1 (stereo unspecified) | 93.7
Cc1ccc(C(=O)Nc2ccc(S(=O)(=O)O)c3cc(S(=O)(=O)O)cc(S(=O)(=O)O)c23)cc1NC(=O)c1cccc(NC(=O)Nc2cccc(C(=O)Nc3cc(C(=O)Nc4ccc(S(=O)(=O)O)c5cc(S(=O)(=O)O)cc(S(=O)(=O)O)c45)ccc3C)c2)c1 | 6.7*!
Cc1ccccc1OCc1ccc(C(=O)NC(C)C)o1 | 96.0
O=C(COc1coc(CN2CCN(Cc3ccccc3)CC2)cc1=O)NCC1CCCO1 (stereo unspecified) | 90.2
SMILES | RVFV N-RNA inh
Nc1ccc2ncnc(NCCc3ccc(Oc4ccccc4)cc3)c2c1 | 105.3
O=C(OCc1ccc2c(c1)OCO2)c1cc2ccccc2oc1=O | 103.5
O=c1/c(=C/c2cccs2)sc2ncnn12 | 98.5
COc1ccc(CCNc2nnc(Cc3ccc(Cl)cc3)c(=O)[nH]2)cc1OC | 94.0
COc1cc(C=Nc2cc(Cl)ccc2O)ccc1O | 85.0
OC1CCSc2ccc(Cl)cc21 (stereo unspecified) | 94.8
CC(C)C(=O)Nc1cccc(C(=O)Nc2ccccc2)c1 | 97.6
O=C(CCCN1CCC(O)(c2ccc(Cl)cc2)CC1)c1ccc(F)cc1 | 100.7
O=C(CCCN1CCC2(CC1)C(=O)NCN2c1ccccc1)c1ccc(F)cc1 | 56.0*!
COc1ccc(CCN2CNC(=S)NC2)cc1OC | 91.2
Cn1nnc(-c2ccc(C(=O)O)cc2)n1 | 97.8
COn1c(=O)c(-c2ccc(I)cc2)[n+]([O-])c2ccccc21 | 106.9
Cn1[nH]c(Nc2ccccc2Cl)c(N=Nc2ccccc2)c1=O | 89.7
Cn1c(=O)n(Cc2ccccc2)c(=O)c2c1nc1n2CCCN1c1cccc(Cl)c1 | 91.1
Cc1ccc2nc(NNC(=O)c3ccc(S(=O)(=O)N4CC(C)OC(C)C4)cc3)sc2c1 (stereo unspecified) | 98.5
Cn1c(=O)c(-c2noc(-c3cccs3)n2)cn(-c2ccccc2)c1=O | 93.4
c1ccc(COn2c3c(c4c5nonc5ccc42)CCCC3)cc1 | 81.7
CC1(C)Cc2c(sc3nc(N4N=N4)nc(NCCO)c23)CO1 | 103.4
COc1ccc(OCC(O)CNC(=O)C2CCN(c3nccc(C(F)(F)F)n3)CC2)cc1 (stereo unspecified) | 90.0
CCN(CC)CCCC(C)Nc1c2ccc(Cl)cc2nc2ccc(OC)cc12 (stereo unspecified) | 34.4*
Cc1ccnc(SCC(=O)c2ccc(Br)cc2)n1 | 97.0
NC(CO)C(=O)NNCc1ccc(O)c(O)c1O (stereo unspecified) | 85.1
O=C(CNc1ccc2c(c1)oc1ccccc12)c1ccc2c(c1)OCO2 | 100.3
Cc1ccc(CNC(=O)c2cnc3ccccn3c2=O)cc1 | 105.8
COC(=O)c1c(NC(=S)n2cc(C)cn2)sc2c1CCC(C)C2 (stereo unspecified) | 85.8
SMILES | RVFV N-RNA inh
Cc1ccc(N2C(=O)c3cccc4c(N5CCN(C)CC5)ccc(c34)C2=O)c2cccnc12 | 54.7*
O=C(COc1ccc(S(=O)(=O)N2CCOCC2)cc1)NCCC1=CCCCC1 | 97.2
COCCN1C(=O)c2ccc(C(=O)Nc3ccccc3)cc2C1=O | 97.4
CCn1c(CNC(=O)COc2c(C)cccc2C)nnc1SCC(=O)Nc1ccc(OC)cc1 | 84.8
CN(C)C(=S)Nc1ccccc1OC(F)F | 95.9
CCN(CC)Cc1c(O)ccc2cc(-c3ccc(OC)c(OC)c3)c(=O)oc12 | 92.8
COC(=O)c1ccc(CO/N=C(\C)c2ccc(Cl)cc2Cl)o1 | 91.5
Cc1ccc(N2CCN(Cc3sccc3C)CC2)cc1 | 97.2
CCCN1C(=O)c2ccc(-c3nc4cc(Cl)ccc4c(=O)o3)cc2C1=O | 94.3
C[C@H](N)CN1CCc2ccc(Br)cc21 | 72.1*
